# In the supplement of paper PMC4166925:
# ± gives the standard deviation of the averaged measurements. The full ranking holds about 33,000 sequences; the median of “E-score (dimensionless, -0.5 to 0.5)” is about -0.049, and the highest 2% start at about 0.37. This is one part of a sample in which the highest values are shown more often than they occur.
# System: T1, PmTbr T-box DNA-binding domain (GST fusion)
# T1 sequence: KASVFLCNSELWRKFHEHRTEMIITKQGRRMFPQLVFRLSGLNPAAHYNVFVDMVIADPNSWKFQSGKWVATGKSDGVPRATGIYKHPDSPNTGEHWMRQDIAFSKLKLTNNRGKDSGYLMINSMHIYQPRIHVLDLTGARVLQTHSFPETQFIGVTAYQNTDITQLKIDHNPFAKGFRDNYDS
# Experiment: PBM E-score of 8-mer (E-score (dimensionless, -0.5 to 0.5)); Tbr is Tbrain of the sea star Patiria miniata (Pm) or the sea urchin Strongylocentrotus purpuratus (Sp); higher = stronger binding preference
# Conditions: the construct has about 5 more residues each side
# Method: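 Universal protein-binding microarray (Agilent AMADID 016060, 60-bp probes with a 35-bp variable region) incubated with 200 nM GST-fused Patiria miniata Tbr T-box DNA-binding domain (residues 272-466) in PBS pH 7.5. Scored for every ungapped 8-mer (given with its reverse complement) by the Universal PBM Analysis Suite as E-score (modified Wilcoxon-Mann-Whitney enrichment, range -0.5 to 0.5; >0.45 counts as bound) and Z-score of median probe intensity. Two replicate arrays (datasets 1 and 2).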
# 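Note: 200 nM protein in PBS on universal arrays averaged over duplicate arrays.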
row,Sequence,PBM E-score of 8-mer
1,ACACGTGG,0.307 ± 0.022
2,AAGTGGTA,0.165 ± 0.013
3,AGGCGAAA,-0.0128 ± 0.028
4,AGCACCCG,0.252 ± 0.061
5,AAGCGCGG,0.0485 ± 0.038
6,CGTTGTGA,0.2 ± 0.0095
7,CTCTTGAA,-0.374 ± 0.012
8,GCTTGTCA,0.0851 ± 0.047
9,CACCTTCC,0.4461 ± 0.0012
10,GTCACAGA,0.0466 ± 0.051
11,CCGTCACA,0.325 ± 0.024
12,AGCTGTGA,0.404 ± 0.017
13,CGTCACAA,0.175 ± 0.033
14,ATAGCACC,0.416 ± 0.012
15,ATACCTAA,0.0416 ± 0.058
16,ACGGCCAT,-0.105 ± 0.12
17,CCTGTTAA,0.185 ± 0.023
18,GCCAGTCA,0.0625 ± 0.0016
19,CTTTGGCA,0.288 ± 0.017
20,TAGTGTCA,0.395 ± 0.027
21,AATAACAC,0.339 ± 0.052
22,ATAGTGTG,0.393 ± 0.033
23,AGCGTTGA,0.102 ± 0.055
24,AACTGACG,0.102 ± 0.036
25,GCGGTAAC,-0.0299 ± 0.029

row,Sequence,PBM E-score of 8-mer
1,AACCTCTG,-0.151 ± 0.032
2,AACGTGCG,0.345 ± 0.029
3,CGGCGCGA,0.317 ± 0.034
4,CTCGCGCA,0.191 ± 0.024
5,AACATGAT,-0.0409 ± 0.098
6,GTACCTAA,-0.248 ± 0.013
7,ATGTTTCA,-0.174 ± 0.074
8,AAAAGTGA,0.197 ± 0.059
9,CGTGTGGA,0.284 ± 0.0037
10,GATCCTGA,-0.144 ± 0.049
11,AGAGCACT,-0.194 ± 0.044
12,AGTCGCAG,0.0399 ± 0.06
13,ATTAGCAC,0.417 ± 0.016
14,CTAGGATC,-0.255 ± 0.018
15,GTGAGAAA,0.458 ± 0.012
16,AAAGTGTG,0.435 ± 0.012
17,CACCTCAG,0.42 ± 0.0057
18,ACACATTA,0.264 ± 0.008
19,AGGCGACC,-0.13 ± 0.17
20,CCTGACAG,0.218 ± 0.036
21,ATCACCAC,0.15 ± 0.0054
22,CTTAACAA,0.201 ± 0.041
23,AAACACCG,0.143 ± 0.013
24,CACAACAG,0.161 ± 0.033
25,CACTGCTG,-0.132 ± 0.038

row,Sequence,PBM E-score of 8-mer
1,GGCACCTA,0.412 ± 0.006
2,TCGCGCGA,0.3886 ± 0.0024
3,AACTCTCG,-0.128 ± 0.018
4,CTTCTCGC,0.229 ± 0.027
5,TTAGCAAA,0.173 ± 0.064
6,ACACAGTG,0.229 ± 0.005
7,CGAAGCCG,0.155 ± 0.06
8,TAGGGCCA,-0.155 ± 0.032
9,ACAGAGGC,0.0769 ± 0.02
10,AAATGGGC,0.0759 ± 0.0097
11,GCAACACA,0.311 ± 0.0054
12,CAAGGTCA,0.0991 ± 0.0032
13,GCTTCACA,0.301 ± 0.014
14,CGCGTTGC,0.211 ± 0.017
15,GGATTAAC,0.0329 ± 0.085
16,CGGAAGGA,-0.209 ± 0.012
17,ACGGGCAA,-0.133 ± 0.057
18,GACTGACA,0.142 ± 0.069
19,GCAGGGTA,-0.0138 ± 0.034
20,ACGTGCTA,0.417 ± 0.019
21,ACTCCTTC,0.0419 ± 0.014
22,ATGTGAGG,0.215 ± 0.026
23,ACGTGCGA,0.4433 ± 0.0027
24,AACTTGCG,0.137 ± 0.02
25,ACCCACGG,-0.132 ± 0.022

row,Sequence,PBM E-score of 8-mer
1,CACACCGG,0.135 ± 0.057
2,GAACACTC,0.0811 ± 0.024
3,GGAGACAC,0.142 ± 0.084
4,AAGGTGCC,0.405 ± 0.0071
5,AGGCTGAA,-0.124 ± 0.018
6,CGAGATCC,0.0268 ± 0.01
7,TGTGCTAA,0.346 ± 0.02
8,ACACCACG,0.3698 ± 0.0022
9,GGCAACAC,0.38 ± 0.0047
10,AGGAGATG,-0.0689 ± 0.011
11,CGGCGTTA,0.189 ± 0.00085
12,GCCACCCA,0.0536 ± 0.024
13,CCACTGCC,-0.17 ± 0.095
14,AGCCATAG,-0.0194 ± 0.015
15,CCAAGTGA,0.146 ± 0.01
16,AAGTGGCG,0.3473 ± 0.0029
17,ACAAGTGG,0.375 ± 0.017
18,AGGAGGTC,-0.247 ± 0.02
19,CATAACAC,0.42 ± 0.0089
20,ATCACCGG,-0.319 ± 0.02
21,AGATAGCT,-0.0197 ± 0.1
22,CCCCTACG,-0.0948 ± 0.0047
23,CCGTTAGA,0.0408 ± 0.021
24,CAGGCACC,-0.0396 ± 0.032
25,ATGAGCAC,-0.247 ± 0.061

row,Sequence,PBM E-score of 8-mer
1,GACTCAGA,-0.213 ± 0.097
2,CACCTTCG,0.431 ± 0.02
3,CCCTAGGG,-0.16 ± 0.025
4,TGCGAGAA,0.3906 ± 0.0012
5,CGCACCAG,0.2978 ± 0.0014
6,AAAGTGGC,0.234 ± 0.005
7,AGAACGAG,-0.0902 ± 0.0033
8,ATGTGACC,0.112 ± 0.052
9,GATAACAC,0.4169 ± 0.0014
10,CGCACCGA,0.0275 ± 0.11
11,CCGCCCCA,-0.155 ± 0.064
12,GTTGCGAA,0.389 ± 0.015
13,AAGTGCGT,0.149 ± 0.039
14,TAGTGCGA,0.4056 ± 0.0024
15,CGTGCAGC,0.0118 ± 0.029
16,AAAGTGAA,-0.00138 ± 0.15
17,CTAGTAAG,-0.0596 ± 0.04
18,CATGTCAC,0.352 ± 0.0093
19,AGGTCTGG,0.0461 ± 0.012
20,ACTGTCAC,0.392 ± 0.018
21,CACACCAA,0.3718 ± 0.0018
22,CTGTTCTC,0.0542 ± 0.017
23,AGAAGGGC,-0.11 ± 0.013
24,AGGAGGTA,-0.0739 ± 0.034
25,AGTGTGTG,0.338 ± 0.021

row,Sequence,PBM E-score of 8-mer
1,CGTGCGAG,0.358 ± 0.018
2,CGTGCCAC,0.274 ± 0.03
3,AAAGTCCG,-0.00454 ± 0.029
4,ATGCCAAC,0.0888 ± 0.00082
5,AGTGTTAG,0.407 ± 0.014
6,ATAAACGG,-0.131 ± 0.087
7,CACCCCCC,0.165 ± 0.06
8,ACAAGTGA,0.277 ± 0.034
9,AGGACCGG,-0.31 ± 0.028
10,AGGCGTGC,0.158 ± 0.011
11,GTGTCAGA,0.3931 ± 0.00061
12,ACCACCCG,0.189 ± 0.017
13,CGTAGGCC,-0.213 ± 0.033
14,CACCCAAG,0.263 ± 0.023
15,CACACACG,0.181 ± 0.059
16,ACGTGTCG,0.385 ± 0.022
17,CAATCATA,-0.102 ± 0.056
18,AGCAACAT,-0.000465 ± 0.079
19,CCCACCTA,0.184 ± 0.016
20,CATCGCAC,0.373 ± 0.023
21,TGGTGACA,0.409 ± 0.01
22,CGCTATAA,0.164 ± 0.045
23,ACTCGCAG,0.0856 ± 0.036
24,CCTAACAA,0.184 ± 0.055
25,GACCTACC,-0.153 ± 0.0062

row,Sequence,PBM E-score of 8-mer
1,TGTGCGAA,0.448 ± 0.0066
2,ACGCGCGA,0.3693 ± 0.0027
3,AGATAGTC,-0.0975 ± 0.03
4,ATTCACAA,0.247 ± 0.024
5,ACCTCACC,0.261 ± 0.028
6,GCACCCCA,0.242 ± 0.0042
7,CACACCGC,0.334 ± 0.027
8,CTGCCACC,0.265 ± 0.036
9,CGCACAAA,0.00904 ± 0.0019
10,CAGCACCA,0.0936 ± 0.032
11,GGCGAACA,0.0467 ± 0.018
12,CACCTGAG,0.37535 ± 0.00034
13,ATGGTGCC,0.193 ± 0.051
14,CCTCACAG,0.127 ± 0.049
15,AGCTAACA,0.209 ± 0.033
16,ACTTGTGA,0.411 ± 0.0095
17,ATATACGG,-0.038 ± 0.039
18,ACCCCCTG,0.0477 ± 0.028
19,CCGTGTCA,0.236 ± 0.0063
20,AGACGCTG,-0.078 ± 0.052
21,CGTTAACC,0.0384 ± 0.0052
22,GACACGTC,0.373 ± 0.021
